Hits are enriched below; roughly 6.5% of the tested compounds scored in any of these assays.
VACV mCherry inh – vaccinia inhibition (mCherry reporter). Vaccinia virus mCherry reporter infection, fluorescence. Potency, µM (top dose mostly 36.5 µM), for inactives: at the highest dose activity change, negative = inhibition, usual class: inhibitors. 310,000 compounds, 0.63% hits; calls by dose curve; tested in A549 cells; note: potency is the fitted concentration of half-maximal effect; nearly all actives have a fitted effect of over 35% in size
Vaccinia Venus – inhibitors of vaccinia virus (Venus reporter). Vaccinia virus Venus reporter expression, fluorescence. Potency, µM (doses to about 36.5 µM), for inactives: at the top dose activity change, negative = inhibition, most hits filed as inhibitors. 330,000 compounds, 0.46% hits; calls by dose curve; tested in A549 cells; note: potency is the fitted concentration of half-maximal effect; nearly all actives have a fitted effect of over 30% in size
Marburg entry inh – inhibitors of Marburg virus binding or cell entry; 300,000 compounds, 1.8% hits; Potency, µM (top dose mostly 37.8 µM), for the others: top-dose activity change, negative = inhibition, actives largely listed as inhibitors; Marburg virus pseudotyped entry inhibition, cell reporter; calls by dose curve; tested in HEK293 cells; note: potency is the fitted concentration of half-maximal effect
Lassa entry inh – blocks Lassa virus binding to or entry into cells. AID 540256. Lassa virus pseudotype entry inhibition, cell reporter. Potency, µM (doses to about 37.9 µM), inactives show top-dose activity change, negative = inhibition, usual class: inhibitors. 300,000 compounds, 1.2% hits; calls by dose curve; tested in HEK293 cells; note: potency is the fitted concentration of half-maximal effect; nearly all actives have a fitted effect of over 50% in size
HCMV inh – inhibitors of human cytomegalovirus | HFF cells, HCMV-luciferase reporter, 72 h; hits give low values | activity change, negative = inhibition, % at 57.5 µM | 410,000 compounds, 4.5% hits | AID 1259415; in the data active = activity change below about -60%; inconclusive = no clear call, values can overlap the other calls; inactive = above about -39%
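Luciferase read-out from HCMV-luciferase-infected HFFs (MOI 1 PFU/cell) 72 h post infection at 37C; compounds added after 16 h cell attachment; activity normalized between buffer-only basal and Salinomycin (10uM) inhibitor controls.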
FMDV antiviral – blocks foot and mouth disease virus. FMDV antiviral cell-based qHTS. Potency, µM (doses to about 57.9 µM), without a hit: top-dose activity change, negative = inhibition, actives largely listed as inhibitors. 410,000 compounds, 1.2% hits. AID 1159524; calls by dose curve; tested in HEK293T cells; note: read-out not given here; potency is the fitted concentration of half-maximal effect; nearly all actives have a fitted effect of over 45% in size
The depositor's hits bear a star; i = inactive; ? = inconclusive; . = not tested or not shown; ! = not active in a repeat; [ ] = remark or other dose. % is set by controls: 0 for no effect and ±100 for the full control effect.

SMILES	VACV mCherry inh	Vaccinia Venus	Marburg entry inh	Lassa entry inh	HCMV inh	FMDV antiviral
COc1ccc(C(=O)CN2CCN(c3cc(C)nc4ccccc34)CC2)cc1	.	.	.	.	-61*	?
Cn1c(=O)c2nncnc2n(C)c1=O	i	-8%	1%	8%	-35	-16%
CC1(C)Cc2ccccc2C(/C(=N\Nc2cccc(Cl)c2)C(N)=O)=N1	?	?	?	?	-102*	?
c1ccc(C[n+]2cccc3c4ccccc4ccc32)cc1	?	?	?	7.1µM*	-94*	?
CN=CC1=C(O)c2ccccc2C1=O	i	-6%	8%	17%	22	54%
O=C(Cn1ncn2cccc2c1=O)N1CCCCC1	.	-12%	19%	5%	-18	-11%
CCOC(=O)C1CCCN(C(=O)c2cccc(S(=O)(=O)N(C)c3c(C)n(C)n(-c4ccccc4)c3=O)c2)C1 (configuration not stated)	-5%	-18%	19%	17%	-99*	-8%
COc1ccc2c(c1)CCC1[C@@H]2CCC2(C)[C@@H](NCCCCCCN3C(=O)C=CC3=O)CC[C@@H]12 (some centres not stated)	.	.	.	.	.	-8%
Cc1ccc(-n2[nH]c(C)c(C=Nc3ccc4[nH]c(=O)[nH]c4c3)c2=O)cc1	?	?	?	?	23	32µM*
CCCN1CNc2c(c(=O)[nH]c(=S)n2CCc2cc(OC)ccc2OC)C1	-11%	-6%	.	.	.	.
Cc1ccccc1-c1ccc2c(c1)O[C@@H](CN(C)C(=O)Nc1ccc(C(F)(F)F)cc1)[C@H](C)CN([C@@H](C)CO)S2(=O)=O	?	?	.	.	-76*	-24%
C=CCc1ccccc1OCC(CN1CCCCC1)OC(C)=O (configuration not stated)	-14%	-13%	2%	16%	-21	-5%
Cc1[nH]c2ccccc2c1C(c1c(C)[nH]c2ccccc12)c1c(C)[nH]c2ccccc12	13%	27%	.	.	.	.
COc1ccc(Cl)cc1NC(=O)c1cc(S(=O)(=O)NC2CCCCCC2)ccc1F	-25%	-13%	.	?	60	36%
N=c1c2c(n(Cc3ccc(Cl)c(Cl)c3)c3c1CCC3)CCCC2	.	?	?	?	-86*	?
O=[N+]([O-])c1ccc(N(CCO)CCO)c2c1no[n+]2[O-]	?	84%	.	.	-99*	?
Cc1csc2c(N3CCN(S(=O)(=O)c4ccc(Cl)cc4)CC3)ncnc12	-15%	-9%	?	2%[46.1 µM]	24	-28%
COc1cc(CNCc2ccncc2)cc(Br)c1OCc1ccccc1F	.	.	?	?	-90*	32µM*
Nc1ccc(C(=O)OCC(=O)N2CCc3ccccc3C2)cc1[N+](=O)[O-]	-3%	-14%	24%	?	-20	-6%
COC(CNC(=O)c1ccc2c(c1)ncn2-c1cccc(F)c1)OC	i	-1%	6%	-11%	-73*	-6%
Cc1ccccc1NC(=O)c1ccc2c(c1)OCCO2	.	-16%	28%	29%	25	0%
CCn1cc2nc(SCc3ccc(F)cc3)n(CCc3ccccc3)c(=O)c2n1	-26%	-16%	.	?	-21	0%
O=c1cnc2cnc(N3CCNCC3)nc2n1C1CC1	.	.	.	.	.	-17%
Cc1ccc(Cc2c(C)nc3nc(SCC(=O)NCCN4CCCCCC4)nn3c2C)cc1	.	.	.	.	-10	.
COc1ccc(/C=C/C=N/NC(=O)COc2ccc(OC)cc2)cc1	i	-18%	0%	0.79µM*	-1	28%
SMILES	VACV mCherry inh	Vaccinia Venus	Marburg entry inh	Lassa entry inh	HCMV inh	FMDV antiviral
COc1ccc(C(=O)c2sc3nc(C)cc(-c4cccs4)c3c2N)cc1OC	?	-28%	?	2%	-61*	?
CC[C@@H](C)CCCCC(=O)N[C@H](CCN)C(=O)N[C@@H](C(=O)N[C@H](CCN)C(=O)N[C@@H]1CCNC(=O)C([C@@H](C)O)NC(=O)[C@@H](CCN)NC(=O)[C@@H](CCN)NC(=O)[C@@H](CC(C)C)NC(=O)[C@@H](Cc2ccccc2)NC(=O)[C@@H](CCN)NC1=O)[C@@H](C)O (some centres not stated)	0%	9%	.	.	.	-2%
CCCN1CNc2c(c(=O)[nH]c(=S)n2CCc2ccc(C)c(C)c2)C1	i	-18%	.	.	.	.
C#CCOCCOCCOCCNc1nc(N2CCN(C(=O)CCCCCCCCCCNC(=O)Cn3cc(CCCCCN)nn3)CC2)nc(N2CCN(C(=O)CCCCCCCCCCNC(=O)[C@H](CO)n3cc(CCCCCN)nn3)CC2)n1	i	?	.	.	.	-20%
COCCOC(=O)C1=C(C)NC(C)=C(C(=O)OC(C)C)C1c1cccc([N+](=O)[O-])c1 (configuration not stated)	-27%	-21%	5.6µM*!	?	?	-18%
CCc1ccc(C(C)NC(=S)NCc2ccc(F)cc2)cc1 (configuration not stated)	?	-17%	?	?	29	7%
COc1ccc(Nc2cc(C)c3cc(NC(=O)c4cc(OC)cc(OC)c4)ccc3n2)cc1	-23%	?	.	-17%[46.1 µM]	-77*	-5%
